Experimental data from PubChem BioAssay AID1460 (National Center for Advancing Translational Sciences (NCATS), 2008).
Hit rate of the full screen: of about 270,000 compounds, about 5,800 (2.1%) were called active. Inconclusive results (about 16%) are left out. What follows is part of a selection rich in actives, with near analogues and random picks from the rest. A number with no mark means an inactive call. The call rests on the fitted dose curve; in most records, active means well fitted inhibition curve with a large enough effect; inconclusive means small, poorly fitted or top-dose-only effect; inactive means flat fitted curve, though single readings scatter.

These molecules were tested against Microtubule-associated protein tau (Homo sapiens) (UniProt P10636) (assay: qHTS for Inhibitors of Tau Fibril Formation, Thioflavin T Binding). Details: recombinant tau K18 P301L, heparin-induced fibrillization, ThT fluorescence; series mostly up to 57.4 µM; activity, negative = inhibition: at the top concentration.
Chain of Microtubule-associated protein tau (Homo sapiens) (P10636 561-689 P618L limits assumed): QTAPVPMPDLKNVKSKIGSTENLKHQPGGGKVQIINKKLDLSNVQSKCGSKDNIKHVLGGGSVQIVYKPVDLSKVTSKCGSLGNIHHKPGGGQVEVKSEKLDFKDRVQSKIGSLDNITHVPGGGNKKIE
Outline: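 Fibril formation assay: tau K18 P301L at 15 uM with trace Alexa 594 label, heparin inducer 20 uM, pH 7 sodium acetate buffer, 37 C for 6 hr; endpoint ThT signal.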
Further: nearly all actives have a fitted effect of over 55% in size.
On the % scale 0 is the no-effect control and ±100 the full control effect; potency means the concentration at half of the fitted maximal effect.

| SMILES | activity, negative = inhibition [%] | Potency |
| --- | --- | --- |
| COc1cccc(CNS(=O)(=O)c2cc3c(cc2C)n(C)c(=O)c(=O)n3C)c1 | -7.39 | – |
| O=[N+]([O-])c1ccccc1Nc1ccc(O)cc1 | – | 22.4 µM (active) |
| CCOC(=O)C1=NOC(Cn2cc(C(C)=O)c(=O)[nH]c2=O)C1 (stereo not drawn) | 0.727 | – |
| COc1ccc(N2CCN(C(C)=C3C(=O)c4ccccc4C3=O)CC2)cc1 | 18.2 | – |
| COc1ccc2c(c1)C(=C(C#N)C#N)C(=O)N2CCc1ccccc1 | – | 28.2 µM (active) |
| Oc1ccccc1N1CCN(C(=S)NCc2ccccc2)CC1 | -17.4 | – |
| COc1ccc(C(=O)NN2C(=O)C3C(c4ccccc4)C=CC(c4ccccc4)C3C2=O)cc1 (stereo not drawn) | -6.43 | – |
| Cc1ccc(C(=O)Nc2nnc(-c3cccs3)s2)cc1C | 4.48 | – |
| COc1ccc(Cl)cc1C(=O)NNC(=S)NC(=O)/C=C/c1ccco1 | – | 11.2 µM (active) |
| CCN1/C(=C\c2ccc3ccccc3[n+]2CC)Sc2cc(C)ccc21 | – | 15.8 µM (active) |
| O=C1C(Cl)=C(N2CCOCC2)C(=O)N1c1ccccc1 | – | 12.6 µM (active) |
| CC1CCN(S(=O)(=O)c2ccc3c(c2)N(CC(=O)NCCc2ccccc2)C(=O)CO3)CC1 | -3.46 | – |
| Cc1ccc(S(=O)(=O)Nc2nc3ccccc3s2)cc1[N+](=O)[O-] | -21.2 | – |
| COc1ccc(N2CCN(c3ccc([N+](=O)[O-])nc3)CC2)cc1 | – | 1.41 µM (active) |
| CCN(CC)S(=O)(=O)c1ccc(C(=O)N=c2sc3cccc(OC)c3n2C)cc1 | 2.64 | – |
| Cc1cccc(C2C3=C(CCCC3=O)N=C3c4ccccc4C(=O)C32)c1 (stereo not drawn) | – | 14.1 µM (active) |
| Nc1c(C(=O)c2cccs2)sc2nsc(SCCN3CCCCC3)c12 | – | 4.47 µM (active) |
| Cc1nc2cc(NC(=O)CSc3nc4c(C)cccc4cc3C#N)ccc2s1 | -13.9 | – |
| Cc1ccc(N=C2NC(=O)/C(=C/C=C/c3ccco3)S2)cc1C | – | 4.47 µM (active) |
| CCOC(=O)CNC(=O)c1cc2c(=O)n3cccc(C)c3nc2s1 | -2.97 | – |
| O=C(NCc1cccnc1)C(=O)NCC(c1cccnc1)N1CCN(c2ccccc2)CC1 (stereo not drawn) | -1.85 | – |
| O=C(Nc1ccc(Br)cc1)c1ccc(Br)c(S(=O)(=O)NCc2ccccc2)c1 | 6.02 | – |
| Cc1nc2nc(SCC(=O)NC3CCC(C)CC3)nn2c(C)c1Cc1ccccc1Cl (stereo not drawn) | -13.3 | – |

| SMILES | activity, negative = inhibition [%] | Potency |
| --- | --- | --- |
| CC(=O)c1ccc(NC(=O)CCc2nc(-c3ccc(C)cc3)no2)cc1 | -9.45 | – |
| COc1cc(NC(=O)c2cc(C3CC3)nc3c2c(C)nn3-c2ccccc2)cc(OC)c1 | -5.05 | – |
| Fc1cc(F)c2nc(Nc3nc4c(F)cccc4s3)sc2c1 | 4.52 | – |
| Cc1ccc(-c2csc(NNC(=O)c3ccccc3)n2)cc1 | – | 12.6 µM (active) |
| CC1Cc2cc(S(=O)(=O)CCC(=O)Nc3ccc(F)c(Cl)c3)ccc2N1C(=O)C1CC1 (stereo not drawn) | 1.55 | – |
| COc1ccccc1N1CCN(C(CNC(=O)C(=O)NCc2ccc(C)cc2)c2cccnc2)CC1 (stereo not drawn) | -5.42 | – |
| CCOC(=O)c1c(S(=O)(=O)N2CCC(C(=O)NCc3ccccc3OC)CC2)c(C)n(C)c1C | 7.16 | – |
| Cc1ccc2c(=O)c(C(=O)c3ccc(F)cc3)cn(CC(=O)NC3CCCCC3)c2n1 | -15 | – |
| CCc1ccc(NC(=O)c2cc(S(=O)(=O)N3CCCC(C)C3)cn2C)cc1 (stereo not drawn) | 4.85 | – |
| COc1ccccc1NC(=O)Cn1cnc2ccc(S(=O)(=O)N3CCC(C)CC3)cc2c1=O | 9.3 | – |
| CCOc1cccc(NC(=O)c2ccc(F)c(S(=O)(=O)N(CC)c3cccc(C)c3)c2)c1 | 5.24 | – |
| CCOC(=O)c1cccc(NC(=O)c2cc(S(=O)(=O)N3CCCC(C)C3)cn2C)c1 (stereo not drawn) | 3.72 | – |
| CN(C)c1nc(=Nc2cccc(Cl)c2)ss1 | – | 25.1 µM (active) |
| CC1=C/C(=N\OS(=O)(=O)c2ccccc2)C=CC1=O | – | 3.16 µM (active) |
| CCOC(=O)c1ccc(-c2ccc(/C=C(\C#N)C(=O)Nc3ccc(OCC)cc3)o2)cc1 | – | 1.41 µM (active) |
| CCCNC(=O)c1ccc(Cn2c(SCC(N)=O)nc3ccccc3c2=O)cc1 | 6.62 | – |
| Cc1ccc(/C=C/C(=O)Nc2cc(S(=O)(=O)N3CCCCCC3)ccc2OCC(F)(F)F)o1 | 9.07 | – |
| O=C(Nc1cccc([N+](=O)[O-])c1)Nc1ccc(Cl)cn1 | -5.31 | – |
| COc1ccc(-c2cc(C3CCN(c4ncccc4[N+](=O)[O-])CC3)[nH]n2)cc1 | – | 8.91 µM (active) |
| O=C(NN=C1CCC(=NNC(=O)c2cccnc2)CC1)c1cccnc1 | – | 39.8 µM (active) |
| COC(=O)CSc1nc(C)c2ccc(OC)cc2n1 | -5.41 | – |
| COc1cc2c(cc1OC)C(COc1ccc(F)cc1)N(C(=O)c1ccccc1F)CC2 (stereo not drawn) | -8.13 | – |
| CC(C)c1ccc(C2C(C#N)=C(N)Oc3c2oc(CO)cc3=O)cc1 (stereo not drawn) | -9.29 | – |

| SMILES | activity, negative = inhibition [%] | Potency |
| --- | --- | --- |
| CNc1nc(-c2ccccc2OC)nc2ccccc12 | -7.91 | – |
| C=CCNC(=S)NNC(=O)c1cc(Cl)ccc1OC | -14.5 | – |
| Cc1c(-c2cccc(NC(=O)C(C)(C)C)c2)nc2ncccn12 | -2.03 | – |
| O=c1c(NCc2cccs2)nccn1-c1ccccc1 | -0.0042 | – |
| Cc1noc2ncnc(NCc3ccccc3Cl)c12 | -8.51 | – |
| Cc1ccc(C(=O)N2c3ncnn3C3(CCCCC3)[C@@H]3CCCC[C@@H]32)cc1 | -7.73 | – |
| O=C(Cc1ccc(Br)cc1)N1CCN(c2ccccn2)CC1 | 3.26 | – |
| CCOC(=O)c1sc(=S)n(-c2cccc(OC)c2)c1N | 0.563 | – |
| Cc1ccc(C)c(N2CCN(c3ccc4cc(S(=O)(=O)N5CCC(C)CC5)ccc4n3)CC2)c1 | 0.595 | – |
| CC1CCCCN1CCCNC(=O)Cn1ncc2c([nH]c3ccccc32)c1=O (stereo not drawn) | -18.3 | – |
| COc1cccc(NC(=O)c2ccc3nc(CCc4ccccc4)oc3c2)c1 | -15.7 | – |
| CCOc1ccc(C(=O)/C=C/c2cn(CC(O)CN3CCCCCC3)c3ccccc23)cc1 (stereo not drawn) | – | 12.6 µM (active) |
| Cc1ccc(Cn2c(=O)n(-c3ccc(C)cc3)c(=O)c3c2c2cc(C)ccc2n3C)cc1 | 5.05 | – |
| CCc1nn(CCCC(=O)NCc2ccc(C)cc2)c(=O)c2cc3occc3n12 | -5.1 | – |
| Cc1cc(/C=C2/C(=N)N3C(=NC2=O)SN=C3S(C)(=O)=O)c(C)n1-c1ccccc1 | -16.2 | – |
| CC1(C)CC(=O)c2ccc(O)cc2O1 | -1.2 | – |
| Cc1oc2cc([N+](=O)[O-])c(O)c([N+](=O)[O-])c2c1C(=O)c1ccc(Br)cc1 | – | 10 µM (active) |
| CCc1ccc(S(=O)(=O)n2ccnc2)cc1 | 13 | – |
| COc1ccc(Cl)cc1C(=O)NNC(=S)NC1CCCC1 | -2.82 | – |
| Cc1ccc(-c2nc(C)sc2CC(=O)O)cc1 | 4.18 | – |
| Cc1nn(C(C)C(=O)Nc2ccc(C(C)C)cc2)c(=O)c2c1sc1ccccc12 (stereo not drawn) | 4.79 | – |
| COc1ccc(S(=O)(=O)n2nc(C)c(S(=O)(=O)N3CCCCCC3)c2C)cc1 | -5.22 | – |
